Active and inactive are the calls of the source.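 The calls were made as follows, unless noted: active = fluorescence slope higher than the sample average by over 3 SD (cut at about -0.22 in these data, passing the limit was not always enough); inactive = the rest.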

What is called inhibition is the change of the read-out against control, counted positive when it falls.

A short description of assay [1]: inhibitors of TNFa-induced NFkB p65 translocation, primary screen, imaging, HUVEC, MLSMR starter and 10KST1 sets (AID 438;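 active = inhibition above 20% together with a positive visual image hit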;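 also: compound added about 3h40 before a 20 min TNFalpha stimulation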;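 as to inhibition: signal is the nuclear over cytoplasmic p65 intensity ratio per well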). The note with it: HUVEC TNFa-induced p65 nuclear translocation; cell count: measured here: nuclei count (cytotoxicity indicator), at 2.08 µM; inhibition: at 2 µM, stronger effect = higher value, 0% TNFa-plus-vehicle, 100% no-TNFa wells.
The nature of assay [2]: inhibitors of mutant huntingtin aggregation, primary screen, imaging, exon1htt(103Q)mCFP cells, high-content imaging (AID 483;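 active = visual image review flags a hit and inhibition of aggregation exceeds 20%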;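 also: compound exposure lasted 3 days before fixation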;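 as to nuclei count: percent of the per-plate median nuclei count of sample wells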). Conditions: exon1htt(103Q)mCFP cell line, aggregate imaging, at 2 µM; inhibition of aggregation: stronger effect = higher value; nuclei count: measured here: cell count, toxicity.
Assay [3] can be described thus: inhibitors of E-selectin induction by TNFa, primary screen, imaging, HUVEC, immunofluorescence, MLSMR starter and 10KST1 sets (AID 487;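 active = visually confirmed hit in the image check and inhibition above 20%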;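 as to inhibition: signal is fraction of cell area covered by stained E-selectin grains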;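 as to nuclei count: 100% = median nuclei count of all wells on the same plate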). Conditions: HUVEC TNFalpha-induced E-selectin immunofluorescence imaging, at 2 µM; inhibition: stronger effect = higher value; nuclei count: measured here: cell number, toxicity.
Assay [4] has as its target Voltage-gated potassium channel subunit beta-2 (Rattus norvegicus) (UniProt P62483). Put plainly: KvBeta enzyme negative modulators, primary screen, biochemical, NADPH fluorescence (AID 622).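 Also: slope of raw intensity against log time taken from 70 to 1610 s.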 Conditions: recombinant KvBeta, 4-cyanobenzaldehyde reduction, at 10 µM, stronger effect = higher value.
For assay [5] the target is unchanged. Put plainly: KvBeta positive modulators, primary screen, biochemical, NADPH fluorescence (AID 623;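 active = NADPH fluorescence slope more negative than the mean of all samples by about 3 SD, 99.7% confidence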;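 also: fluorescence intensity change per second fitted from 20 to 320 s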). The note with it: Recombinant KvBeta, NADPH fluorescence decrease slope, 10 min; at 10 µM; stronger effect = lower value.
For assay [6], the target named is Alpha-2C adrenergic receptor (Homo sapiens) (UniProt P18825). Put plainly: modulators of alpha2C/GIRK thallium flux, primary screen, cell-based, HEK293 alpha2C/GIRK1/2 (AID 624;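 active = fluorescence slope after compound addition differing from the mean of all screened samples at 99.7% confidence, in either direction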;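 also: slope of fluorescence ratio to pre-addition baseline per second over 15 to 24 s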). Conditions: thallium flux BTC fluorescence, at 10 µM, actives lie on both sides.
Chain of Alpha-2C adrenergic receptor (Homo sapiens) (P18825 whole entry, looked up): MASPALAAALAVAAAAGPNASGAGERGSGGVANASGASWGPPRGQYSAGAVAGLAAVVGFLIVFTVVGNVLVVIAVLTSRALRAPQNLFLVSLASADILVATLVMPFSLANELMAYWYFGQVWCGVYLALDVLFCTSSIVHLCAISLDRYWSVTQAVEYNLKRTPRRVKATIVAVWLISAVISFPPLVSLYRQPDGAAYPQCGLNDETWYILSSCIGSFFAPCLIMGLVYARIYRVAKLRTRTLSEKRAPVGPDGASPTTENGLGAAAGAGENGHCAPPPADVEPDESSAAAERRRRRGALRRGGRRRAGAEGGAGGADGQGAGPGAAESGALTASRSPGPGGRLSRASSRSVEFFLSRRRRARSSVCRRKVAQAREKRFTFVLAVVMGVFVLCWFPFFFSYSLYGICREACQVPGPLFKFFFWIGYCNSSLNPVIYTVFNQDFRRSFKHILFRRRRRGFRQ
Assay [7] in a line: inhibitors of Sendai virus-induced IRF3 signaling, primary screen, TLR/RLR signaling modifier project, cell-based, Sendai virus stimulus, luciferase, 10K MLSCN set (AID 602276;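 active = inhibition at or above 50% at 10 µM; inactive = inhibition below 50%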;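 also: firefly luciferase from ISG56 promoter only with Renilla not read in this screen; 0% = Sendai virus plus DMSO and 100% = medium plus DMSO without virus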). Conditions: HEK293 RL24 IRF3 luciferase reporter, at 10 µM, stronger effect = higher value. For orientation: Reporter assays use an easily measured gene product as a stand-in for the process of interest.
Assay [8] can be described thus: inhibitors of poly I:C-induced TLR3 signaling, primary screen, cell-based, poly I:C stimulus, luciferase, 10K MLSCN set (AID 602277;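 active = inhibition of the reporter signal at or above 50%; inactive = inhibition below 50%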). The note with it: HEK293-TLR3 RL24 IRF3 luciferase reporter, at 10 µM, stronger effect = higher value.

Chain of Voltage-gated potassium channel subunit beta-2 (Rattus norvegicus) (P62483 whole entry, looked up): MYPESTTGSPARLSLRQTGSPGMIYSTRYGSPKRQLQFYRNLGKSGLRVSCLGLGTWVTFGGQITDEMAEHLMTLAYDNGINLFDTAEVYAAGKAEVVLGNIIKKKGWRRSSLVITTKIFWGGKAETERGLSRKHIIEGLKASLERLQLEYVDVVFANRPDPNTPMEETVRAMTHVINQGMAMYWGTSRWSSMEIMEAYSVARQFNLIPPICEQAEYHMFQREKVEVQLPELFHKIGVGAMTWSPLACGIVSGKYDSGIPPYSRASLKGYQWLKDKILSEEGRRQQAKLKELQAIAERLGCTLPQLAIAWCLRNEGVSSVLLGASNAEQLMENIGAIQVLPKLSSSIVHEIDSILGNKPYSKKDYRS

With `CCOC(=O)C1CCCN(c2c(N3CCN(c4ccccn4)CC3)c(=O)c2=O)C1` (centres undefined), the cell count in assay [1] stood at 631. The inhibition in assay [1] was 6.9% (inactive); in assay [3] it was -5.4% (inactive); in assay [7], 3.88% (inactive); in assay [8], 27.8% (inactive). For the same compound, the inhibition of aggregation in assay [2] was 11.3% (inactive). Also, the results for the nuclei count in assay [2] and in assay [3] were 98.8% and 132%, respectively. In assay [4], the fluorescence slope was -0.503 (inactive). The NADPH fluorescence slope in assay [5] is -3.5e-05 (inactive). The slope in assay [6] was 0.00587 (inactive).

For `COc1ccc(-c2noc(CSc3nc(N)c(-c4ccccc4)c(=O)[nH]3)n2)cc1OC`, the cell count in assay [1] stood at 338. The inhibition was 5.8% (inactive) in assay [1], -12.1% (inactive) in assay [3], 12% (inactive) in assay [7] and 15.6% (inactive) in assay [8]. For the same compound, the inhibition of aggregation in assay [2] is -0.8% (inactive). Besides, the nuclei count in assay [2] stood at 97.1%; in assay [3], 122%. Moreover, in assay [4], the fluorescence slope was -0.441 (inactive). Moreover, the NADPH fluorescence slope in assay [5] was 2.8e-05 (inactive). Moreover, the slope in assay [6] was 0.00653 (inactive).

`CCOC(=O)C1CCN(C(=O)COc2ccc(S(=O)(=O)NC(C)C)cc2Cl)CC1`: the cell count in assay [1] worked out at 718. Also, the inhibition was 1.5% (inactive) in assay [1], -3.9% (inactive) in assay [3], 12% (inactive) in assay [7] and 9.55% (inactive) in assay [8]. Further, the inhibition of aggregation in assay [2] is 9% (inactive). Also, the figures for the nuclei count in assay [2] and in assay [3] were 109% and 97.5%, respectively. Further, the fluorescence slope in assay [4] was -0.46 (inactive). In assay [5], the NADPH fluorescence slope is -1.1e-05 (inactive). Further, in assay [6], the slope is 0.00357 (inactive).

`O=C(NC1CCCC1)C(c1cccs1)N(Cc1ccco1)C(=O)Cn1nnc(-c2cccs2)n1` (centres undefined): the cell count in assay [1] amounted to 482. The inhibition in assay [1] is -3.3% (inactive); in assay [3], 3.8% (inactive); in assay [7] it was 20.2% (inactive); in assay [8] it was 23.1% (inactive). Further, the inhibition of aggregation in assay [2] is -7.1% (inactive). For the same compound, the values for the nuclei count in assay [2] and in assay [3] were 102% and 101%, respectively. For the same compound, the fluorescence slope in assay [4] is -0.487 (inactive). Further, in assay [5], the NADPH fluorescence slope is -3.1e-05 (inactive). The slope in assay [6] is 0.00489 (inactive).

Take `CCc1cc2c(=O)n(C(C)C(=O)OC3CCCCC3)cnc2s1` (centres undefined): the cell count in assay [1] was found to be 561. Moreover, the inhibition in assay [1] was 0% (inactive); in assay [3], -73.8% (inactive); in assay [7] it was -49.6% (inactive); in assay [8], -101% (inactive). In assay [2], the inhibition of aggregation is 32% (inactive). For the same compound, the nuclei count in assay [2] worked out at 114%; in assay [3], 103%. Further, in assay [4], the fluorescence slope was -0.486 (inactive). In assay [5], the NADPH fluorescence slope was -3.4e-05 (inactive). In addition, the slope in assay [6] is 0.00382 (inactive).

With `Cc1nc2ccccc2c(=O)n1CC(=O)N1CCOCC1`, in assay [1], the cell count was found to be 558. In addition, the inhibition in assay [1] is -17.1% (inactive); in assay [3] it was 22.8% (inactive); in assay [7], 14.1% (inactive); in assay [8], 13.2% (inactive). Besides, in assay [2], the inhibition of aggregation was 11.6% (inactive). For the same compound, the nuclei count in assay [2] was 78.3%; in assay [3] it was 89.9%. The fluorescence slope in assay [4] was -0.503 (inactive). Besides, the NADPH fluorescence slope in assay [5] was -4.9e-05 (inactive). In assay [6], the slope is 0.00461 (inactive).

For the compound `Cc1cnc(C(=O)OCC(=O)Nc2ccc(Oc3ccccc3)cc2)cn1`, the cell count in assay [1] is 566. Also, the inhibition in assay [1] was -16.3% (inactive); in assay [3] it was -1.5% (inactive); in assay [7] it was -29.5% (inactive); in assay [8] it was -39.7% (inactive). Besides, the inhibition of aggregation in assay [2] was -29.2% (inactive). Besides, the results for the nuclei count in assay [2] and in assay [3] were 107% and 122%, respectively. For the same compound, the fluorescence slope in assay [4] is -0.367 (inactive). Besides, in assay [5], the NADPH fluorescence slope was -8.3e-06 (inactive). Further, the slope in assay [6] is 0.00457 (inactive).

On to `Cc1cccc(N2CCN(C(=O)Cn3nc(Cc4ccncc4)c4ccccc4c3=O)CC2)c1C`, for which, in assay [1], the cell count amounted to 895. The inhibition in assay [1] is -5.5% (inactive); in assay [3] it was -72% (inactive); in assay [7], 4.52% (inactive); in assay [8], 5.5% (inactive). The inhibition of aggregation in assay [2] was 14.3% (inactive). Also, the figures for the nuclei count in assay [2] and in assay [3] were 103% and 118%, respectively. In assay [4], the fluorescence slope is -0.563 (inactive). In assay [5], the NADPH fluorescence slope is -4.2e-05 (inactive). Further, the slope in assay [6] is 0.00577 (inactive).

For the compound `CCc1ccc(NC(=O)c2cccnc2)cc1`, the cell count in assay [1] was 337. Moreover, the inhibition was -3.8% (inactive) in assay [1], -14.1% (inactive) in assay [3], -27% (inactive) in assay [7] and -80.3% (inactive) in assay [8]. For the same compound, in assay [2], the inhibition of aggregation was 23.7% (inactive). Besides, the nuclei count in assay [2] came to 88%; in assay [3], 110%. The fluorescence slope in assay [4] is -0.429 (inactive). Besides, the NADPH fluorescence slope in assay [5] was -2.2e-05 (inactive). Moreover, the slope in assay [6] was 0.00479 (inactive).

On to `C=C(C)Cn1c(-c2ccccc2)nc2ccccc21`, for which, in assay [1], the cell count was 326. In addition, the inhibition in assay [1] is -5.5% (inactive); in assay [3] it was -17.6% (inactive); in assay [7] it was 14.4% (inactive); in assay [8], 2.46% (inactive). Besides, in assay [2], the inhibition of aggregation was -4.2% (inactive). For the same compound, the nuclei count in assay [2] was 113%; in assay [3] it was 104%. Also, the fluorescence slope in assay [4] was -0.512 (inactive). Further, the NADPH fluorescence slope in assay [5] is -5.5e-05 (inactive). The slope in assay [6] was 0.00476 (inactive).

`C=CCn1c(=O)c(C(=O)Nc2ccccc2C(=O)OCC)c(O)c2ccccc21`: the cell count in assay [1] came to 495. The inhibition in assay [1] was -5.5% (inactive); in assay [3], -23.1% (inactive); in assay [7], 16.9% (inactive); in assay [8], 14.7% (inactive). In addition, the inhibition of aggregation in assay [2] is -15.6% (inactive). Moreover, the figures for the nuclei count in assay [2] and in assay [3] were 120% and 122%, respectively. Further, the fluorescence slope in assay [4] is -0.422 (inactive). The NADPH fluorescence slope in assay [5] is -4.7e-05 (inactive). In assay [6], the slope is 0.00716 (inactive).

For `O=C(c1ccccc1F)N1CCN(Cc2cccc(Cl)c2)CC1`, the cell count in assay [1] was determined as 649. Further, the inhibition in assay [1] was 3% (inactive); in assay [3], -3.6% (inactive); in assay [7] it was 9.77% (inactive); in assay [8], 10.5% (inactive). For the same compound, the inhibition of aggregation in assay [2] was 10.9% (inactive). Moreover, the nuclei count in assay [2] was determined as 99.3%; in assay [3], 98.3%. Besides, the fluorescence slope in assay [4] is -0.654 (inactive). Also, the NADPH fluorescence slope in assay [5] is 1.7e-05 (inactive). Also, the slope in assay [6] is 0.00876 (inactive).

In the case of `CSCCC(NS(=O)(=O)c1ccc2c(c1)oc(=O)n2C)C(=O)NC1CCCCC1` (centres undefined), the cell count in assay [1] was determined as 627. Besides, the inhibition was -6% (inactive) in assay [1], -35.6% (inactive) in assay [3], 11.8% (inactive) in assay [7] and 25.6% (inactive) in assay [8]. Moreover, in assay [2], the inhibition of aggregation is 7.8% (inactive). In addition, the values for the nuclei count in assay [2] and in assay [3] were 93% and 106%, respectively. In addition, the fluorescence slope in assay [4] is -0.584 (inactive). Moreover, the NADPH fluorescence slope in assay [5] is -3.7e-05 (inactive). In addition, the slope in assay [6] was 0.00669 (inactive).

In the case of `COc1ccccc1C(=O)N1CCN(C(=O)c2ccncc2)CC1`, in assay [1], the cell count was determined as 252. In addition, the inhibition in assay [1] is 7.8% (inactive); in assay [3], 12.3% (inactive); in assay [7] it was 8.46% (inactive); in assay [8], 6.89% (inactive). Moreover, the inhibition of aggregation in assay [2] was -2.8% (inactive). Besides, the nuclei count came out at 92.4% in assay [2] and 76.2% in assay [3]. Moreover, the fluorescence slope in assay [4] was -0.515 (inactive). In addition, the NADPH fluorescence slope in assay [5] was -1.9e-05 (inactive). For the same compound, the slope in assay [6] was 0.00571 (inactive).

(Values after PubChem BioAssay.)
